Screening results from PubChem BioAssay.
RORgamma inh: inhibitors of mouse ROR gamma transcriptional activity | Potency, µM (top dose mostly 53.6 µM), inactives show at the top dose activity change, negative = inhibition, usual class: inhibitors | 5.4% of 310,000 active | Drosophila S2 Gal4-RORgamma UAS-luciferase reporter, 20 h | AID 2551; also: potency is read from the fitted curve at half-maximal effect; % is scaled to controls: 0 for no effect and ±100 for the full control effect; nearly all actives have a fitted effect of over 60% in size
Target sequence (P51450 whole entry, looked up, the tested form may be a part): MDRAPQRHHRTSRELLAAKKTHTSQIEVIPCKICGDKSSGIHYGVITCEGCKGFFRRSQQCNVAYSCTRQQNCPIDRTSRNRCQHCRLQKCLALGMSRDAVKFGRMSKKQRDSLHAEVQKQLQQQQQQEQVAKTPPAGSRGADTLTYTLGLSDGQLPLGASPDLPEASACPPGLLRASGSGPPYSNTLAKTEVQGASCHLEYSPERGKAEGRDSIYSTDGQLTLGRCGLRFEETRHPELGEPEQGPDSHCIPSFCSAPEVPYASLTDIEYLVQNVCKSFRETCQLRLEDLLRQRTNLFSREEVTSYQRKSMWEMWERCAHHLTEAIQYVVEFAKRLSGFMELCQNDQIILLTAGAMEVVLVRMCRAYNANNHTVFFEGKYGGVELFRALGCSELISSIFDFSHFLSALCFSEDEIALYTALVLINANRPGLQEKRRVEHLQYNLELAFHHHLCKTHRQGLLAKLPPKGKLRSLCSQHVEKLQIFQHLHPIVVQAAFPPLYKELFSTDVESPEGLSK
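A Gal4/UAS one-hybrid system in insect cells: metallothionein-promoter Gal4–ROR gamma fusion plus Photinus luciferase reporter. Copper sulfate 700 uM final, 20 hr ambient incubation, luminescent detection after 10 min with reagent.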
IL-1B inflam inh: blocks inflammasome-driven IL-1 beta release | activity change, % at 57.5 µM | 4.7% of 360,000 active | AID 743279 | THP-1 LPS/ATP IL-1B secretion, AlphaLISA, 16 h; active compounds read low; in the data active = activity change below about -50%; inconclusive = mostly about -30% to -49%; also: % is scaled to controls: 0 for no effect and ±100 for the full control effect
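Secreted IL-1B measured by AlphaLISA bead assay after 16 h compound exposure of THP-1 cells; compounds (final up to 57.5 uM) added 1 h before LPS (250 ng/mL) and ATP (1.25 mM) stimulation; lower signal means less secretion.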
SW480 rerep: inducers of DNA re-replication in SW480 colon cancer cells. SW480 DNA re-replication, Hoechst DNA content imaging, 48 h. Potency, µM (series often up to 46.1 µM), for inactives: top-dose re-replication activation, usual class: activators. 1.8% of 340,000 active; also: potency is read from the fitted curve at half-maximal effect; % of control where 0% means no effect; nearly all actives have a fitted effect of over 55% in size
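Compounds, transferred as 23 nL by pin tool, were incubated with cells for 48 hr; DNA content per nucleus was then quantified by Hoechst staining and fluorescence plate imaging.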
Gal4-VP16 FLuc: counter-screen for ROR gamma inhibitors: Gal4-VP16 reporter; 3.5% of 310,000 active; Drosophila S2 Gal4-VP16 UAS-luciferase, luminescence, 20 h; AID 2546; Potency, µM (series often up to 53.6 µM), without a hit: at the top dose activity, negative = inhibition, most hits filed as inhibitors;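 also: Gal4-VP16 expression switched on by copper sulfate through the metallothionein promoter; potency is read from the fitted curve at half-maximal effect; % is scaled to controls: 0 for no effect and ±100 for the full control effect; nearly all actives have a fitted effect of over 50% in size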
MCF10A rereplic: inducers of DNA re-replication in MCF 10A breast cells. MCF 10A DNA re-replication, Hoechst nuclear intensity, 48 h. Potency, µM (series often up to 46.1 µM), for the others: at the highest dose activity, positive = re-replication, hits mostly activators. 2.9% of 350,000 active; also: potency is read from the fitted curve at half-maximal effect; % of control where 0% means no effect; nearly all actives have a fitted effect of over 50% in size
Active calls of the source: *; ? = inconclusive; / = no result given; ! = a repeat was not active; [ ] = remark or other dose. The list is not random: actives were taken first. Their share in the collection is about 11%. Unless noted, calls follow the shape of the dose curve; as a rule, active = well fitted curve in the direction sought with a large enough effect; inconclusive = small, poorly fitted or top-dose-only effect, or another doubt; inactive = no such curve, though single readings can be large; an effect the other way counts as inactive or inconclusive.

SMILES | RORgamma inh | IL-1B inflam inh | SW480 rerep | Gal4-VP16 FLuc | MCF10A rereplic
ClCBr | -18% | / | / | -13% | /
c1ccc(N2CCCC3(CCNCC3)C2)nc1 | 19% | / | / | 6% | /
CCCC(C)c1nnc(NC(=O)CCS(=O)(=O)c2ccccc2)s1 (centres undefined) | -8% | -96* | ? | 0% | ?
O=C(N/N=C/c1ccccc1OC(=O)N1CCOCC1)c1cccs1 | 2.5µM* | 126 | ? | 13µM* | 4%
COc1ccc2c(c1)[nH]c1c(C)nccc12 | 8.9µM*! | -72* | ? | ? | ?
O=C(Nc1ccc(Cl)cc1)Nc1nccs1 | -8% | 13 | 5.8µM* | 5% | 7.3µM*
COC1C(C)OC(OC2CC(C)(O)Cc3cc4c(c(O)c32)C(=O)c2c(O)cc3c(c2C4=O)OC2OC3(C)C(O)C(N(C)C)C2O)C(OC)C1(C)OC (centres undefined) | / | -99* | -8% | / | -10%
N#Cc1nn(-c2c(Cl)cc(C(F)(F)F)cc2Cl)c(N)c1S(=O)C(F)(F)F (centres undefined) | ? | / | -3% | 20µM* | 1%
CC(=O)OC1CC2C(C)(C)C(O)C=C[C@@]2(C)C2CC[C@]3(C)C(=CC(=O)OC3c3ccoc3)[C@]12C (some centres undefined) | -12% | / | / | -7% | /
Clc1cccc2ccccc12 | -19% | / | / | 1% | /
O=C(N/N=C/c1c(O)n(Cc2ccco2)c(=O)[nH]c1=O)c1ccccc1 | ? | 5 | -21% | -6% | -6%
CCC[CH2][Sn]([Cl])([Cl])[Cl] | -6% | / | / | -9% | /
COC(=O)c1ccccc1C(=O)c1ccc(OCCN2CCCCC2)cc1 | -9% | / | -6% | -7% | ?
O=C(CCn1c(=O)oc2ccccc21)N1CCN(C(c2ccccc2)c2ccccc2)CC1 | 32% | -65* | 9% | -4% | ?
CCn1c(O)c(C(=O)CC2NCCc3ccccc32)c(=O)n(CC)c1=S (centres undefined) | 30% | -2 | 2% | -17% | 21µM*
CCN(CC)S(=O)(=O)c1ccc(NN=C(C#N)C#N)cc1 | 2% | -81* | 16% | ? | 10µM*
CCOP(=S)(OCC)Oc1ccc(Cl)cc1Cl | 17% | / | / | -8% | /
COc1ccc(C(=O)Nc2ccccc2-c2nnn(CC(=O)Nc3ccc4c(c3)OCCO4)n2)cc1 | -18% | -4 | 4% | -12%[0.365 µM] | 16µM*
C[C@]12CC[C@H](O)CC1=CC[C@@H]1[C@@H]2CC[C@]2(C)C(=O)CC[C@@H]12 | / | 57 | -1% | / | 2%
Cc1onc(-c2ccccc2)c1C(=O)Nc1ccc(S(=O)(=O)N2CCCC2)cc1 | 8.9µM* | 19 | -11% | -25% | 1%
Oc1ccc(/C=N/NP(=S)(c2ccccc2)c2ccccc2)c(O)c1O | -37% | -13 | -8% | -1% | 13%
C[C@@]12C=CC(=O)C=C1CCC1C2CC[C@]2(C)C(=O)CCC12 (some centres undefined) | -1% | / | / | 5% | /
CCOP(=O)(OCC)c1nc(-c2cccc3ccccc23)oc1N1CCCCC1 | -22% | ? | ? | -23% | ?
Cc1cccc(CN2CCCC(C(=O)c3cccc(OC(C)C)c3)C2)n1 (centres undefined) | 2.2µM* | 34 | ? | 16µM* | 20%
O=c1c2ccccc2nc(/C=C/c2ccc(O)cc2)n1-c1ccc(O)cc1 | -25% | -14 | 21% | 1% | 23µM*
SMILES | RORgamma inh | IL-1B inflam inh | SW480 rerep | Gal4-VP16 FLuc | MCF10A rereplic
CC[C@H](Oc1ccc(Cl)cc1)C(=O)OC1C[C@H]2CC[C@@H](C1)N2C (some centres undefined) | -10% | / | / | 14% | /
CCCOc1ccc(N2C(=O)CC(N3CCC(O)(c4cccc(C(F)(F)F)c4)CC3)C2=O)cc1 (centres undefined) | ? | -9 | -6% | -2% | 1%
CCCCCc1cc(O)c2c(c1)OC(C)(C)C1CC=C(C)CC21 (centres undefined) | 31% | / | ? | ? | 7.5µM*
CCOC(=O)CCN(SN(C)C(=O)Oc1cccc2c1OC(C)(C)C2)C(C)C | 31% | / | / | 29% | /
ClCCN(CCCl)c1ccc(C=NNc2ncccn2)cc1 | / | 2 | ? | / | ?
CC1[C@H]2Cc3ccc(O)cc3[C@]1(C)CCN2CCc1ccccc1 (some centres undefined) | / | -56* | 1µM* | / | -3%
Cc1ccc(NC(=O)COC(=O)/C=C/c2ccco2)cc1S(=O)(=O)N(C)C | 4% | 31 | ? | ? | 1%
COC(=O)C1=C(c2cc3ccccc3o2)C[C@@H]2CC[C@H]1N2C(=O)N1CCCCC1 | / | 31 | 12µM* | / | ?
CC1(C)CN=C(NCc2ccccc2)S1 | / | 13 | -4% | / | 2%
Clc1ccc(C(c2ccccc2Cl)C(Cl)(Cl)Cl)cc1 (centres undefined) | 4% | / | / | 5% | /
CCn1c(O)c(N=Nc2ccc(S(=O)(=O)N3CCOCC3)cc2)c(=O)n(CC)c1=S | 11% | -84* | ? | 0% | ?
COc1cc2c3cc1Oc1cc(ccc1O)C[C@@H]1c4c(cc(OC)c(O)c4Oc4cccc(c4)C[C@H]3N(C)CC2)CC[N+]1(C)C | 3%[16.9 µM] | / | / | -4%[17 µM] | /
COc1ccc(CNC(=O)/C=C\c2ccc3[nH]cc(CCN(C)C)c3c2)cc1 | 3% | / | / | 0% | /
c1cc[n+]2c(c1)-c1cccc[n+]1CC2 | -27% | / | / | -6% | /
O=[N+]([O-])c1ccc2nc(N3CCNCC3)ccc2c1 | / | -53* | -48% | / | 10%
COc1ccc(-[n+]2c(-c3ccccc3)cc(-c3ccccc3)cc2-c2ccccc2)cc1 | / | -76* | ? | / | ?
CC12CCC3c4ccc(OC(=O)N(CCCl)CCCl)cc4CCC3C1CCC2O (centres undefined) | / | -25 | ? | / | 21µM*
Ic1c(C2=CCCCC2)[se]c2ccccc12 | 9% | / | / | -13% | /
O=P(c1ccccc1)(c1ccccc1)N1CC2(CC2)CC(O)(c2ccccc2)C1 (centres undefined) | -1% | / | / | 4% | /
CC(O)C1C=CC=CC(=O)OC2CC3OC4C5OC5(C)CCC4(COC(=O)C4OC4(C)C(O)CO1)C2(C)C31CO1 (centres undefined) | / | -100* | 0.46µM* | / | 0.15µM*
CC(C)(OOC(C)(C)c1ccccc1)c1ccccc1 | 43% | / | / | 4% | /
CS(=O)(=O)N1CCC2(CCCN(Cc3ccncc3)C2)CC1 | -20% | / | / | 2% | /
CN1[C@@H]2CC[C@H]1CC(OC(c1ccc(F)cc1)c1ccc(F)cc1)C2 (some centres undefined) | ? | / | / | -3% | /
COc1cc(C(=O)N/N=C/c2ccc(OC(=O)N3CCOCC3)cc2)cc(OC)c1OC | -18% | 56 | 21µM* | -8% | 6.5µM*
O=c1[nH]c(=O)n(Cc2ccccc2Cl)c(O)c1/C=C1/C=CC=N1 | 49% | 22 | 15µM* | -6% | 6.5µM*
CC1(C)C(C(Cl)Cl)C2(Cl)C(Cl)C(Cl)C1(Cl)C2(Cl)Cl (centres undefined) | -16% | / | / | -4% | /
N#CSCSC#N | 1.1µM* | / | / | 0.45µM* | /
